Ten molecules from PubChem BioAssay (EPA / NIEHS) can be followed below.

As a reminder, the AC50 is the midpoint of the concentration-response curve, whichever way the signal moves.

Read-out in assay [1]: Vascular cell adhesion molecule 1 (VCAM1), VCAM1 (gene 7412)
Put plainly: BSK_hDFCGF_VCAM1: BioMAP Diversity Plus: hDFCGF Assay for Vascular cell adhesion molecule 1 (VCAM1) Biomarker Activity (AID 2283065). To be noted: primary human foreskin fibroblasts; actives raise or lower the signal. A digest of the protocol:
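Measured after 24 h chemical treatment of primary human skin fibroblasts, VCAM-1 was detected by ELISA and concentration-response analysed in both directions versus DMSO vehicle.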

Read-out in assay [2]: Intercellular Adhesion Molecule 1 (ICAM1), ICAM1 (gene 3383)
The assay is described as follows: BSK_KF3CT_ICAM1: BioMAP Diversity Plus: KF3CT Assay for Intercellular Adhesion Molecule 1 (ICAM1) Biomarker Activity (AID 2283067). To be noted: primary human keratinocytes with fibroblasts; actives raise or lower the signal. In outline: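 Bidirectional curve fitting against a DMSO baseline was applied to ICAM-1 ELISA signal from primary human skin co-cultures harvested 24 h after treatment, with SRB staining of parallel wells for overt cytotoxicity.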

Read-out in a further assay: CD40, CD40 (gene 958)
Put plainly: BSK_LPS_CD40: BioMAP Diversity Plus: LPS Assay for CD40 Biomarker Activity (AID 2283076). To be noted: primary human HUVEC with PBMC; actives raise or lower the signal. In outline:
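Using a multiplexed primary human co-culture (umbilical vein endothelium plus PBMC), CD40 was read by ELISA 24 h after dosing, with cytotoxicity tracked by sulforhodamine B staining of parallel cultures and activity fitted bidirectionally versus DMSO.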

Read-out in assay [3]: E-selectin (Homo sapiens) (UniProt P16581)
The assay is described as follows: BSK_LPS_Eselectin: BioMAP Diversity Plus: LPS Assay for Eselectin Biomarker Activity (AID 2283077). To be noted: primary human HUVEC with PBMC; actives raise or lower the signal. In outline:
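Dose chemical onto LPS-driven HUVEC/PBMC co-culture; after 24 h, run ELISA for E-selectin; fit up- and down-going responses relative to DMSO control.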

Read-out in assay [4]: Monocyte Chemoattractant Protein-1 (MCP1), CCL2 (gene 6347)
The assay is described as follows: BSK_LPS_MCP1: BioMAP Diversity Plus: LPS Assay for Monocyte Chemoattractant Protein-1 (MCP1) Biomarker Activity (AID 2283081). To be noted: primary human HUVEC with PBMC; actives raise or lower the signal. A digest of the protocol: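 Values derive from bidirectional fitting against DMSO of ELISA-measured MCP-1 in a human primary endothelial and mononuclear cell co-culture, 24 h after chemical addition under LPS activation.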

Assay [5] in a line: BSK_LPS_PGE2: BioMAP Diversity Plus: LPS Assay for Prostaglandin E2 (PGE2) Biomarker Activity (AID 2283082).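 As to AC50: secreted prostaglandin E2 measured by ELISA in LPS-stimulated co-culture.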 To be noted: primary human HUVEC with PBMC; actives raise or lower the signal. A digest of the protocol:
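Endpoint derived from bidirectional curve fitting versus DMSO of ELISA-measured PGE2 in LPS-stimulated human primary vascular co-culture (HUVEC with PBMC) harvested at 24 h.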

Read-out in assay [6]: Macrophage colony-stimulating factor (MCSF), CSF1 (gene 1435)
Put plainly: BSK_LPS_MCSF: BioMAP Diversity Plus: LPS Assay for Macrophage colony-stimulating factor (MCSF) Biomarker Activity (AID 2283083). To be noted: primary human HUVEC with PBMC; actives raise or lower the signal. In outline: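 Bidirectional fit versus DMSO of ELISA-measured M-CSF in co-cultured human umbilical vein endothelial cells and PBMC, sampled 24 h after dosing.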

Read-out in assay [7]: CD69, CD69 (gene 969)
Put plainly: BSK_SAg_CD69: BioMAP Diversity Plus: SAg Assay for CD69 Biomarker Activity (AID 2283089). To be noted: primary human HUVEC with PBMC; actives raise or lower the signal. A digest of the protocol: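 HUVEC co-cultured with PBMC were dosed with chemical, and CD69 was measured by ELISA with fluorescence read-out 24 h later. Bidirectional curve fitting used DMSO as negative control and activity baseline.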

Assay [8] in a line: BSK_SAg_PBMCCytotoxicity: PBMC Cytotoxicity Assessment in the BioMAP Diversity Plus: SAg Assay (AID 2283093).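 Also: PBMC viability measured as Alamar Blue reduction fluorescence at 546/580 nm; fitted both ways against DMSO so a hit may be loss or gain of signal.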 To be noted: primary human HUVEC with PBMC. In outline:
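HUVEC/PBMC co-culture; PBMC exposed to chemical 1 h before SEB and TSST-1 activation (20 ng/mL each), incubated 90 h, then Alamar Blue 6 h, fluorescence 546/580 nm. Bidirectional fit versus DMSO baseline.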

Read-out in assay [9]: Interferon-inducible T-cell alpha chemoattractant (ITAC), CXCL11 (gene 6373)
The assay is described as follows: BSK_hDFCGF_ITAC: BioMAP Diversity Plus: hDFCGF Assay for Interferon-inducible T-cell alpha chemoattractant (ITAC) Biomarker Activity (AID 2284251). To be noted: primary human foreskin fibroblasts. A digest of the protocol: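 Primary human foreskin fibroblasts (hDFCGF system) treated for 24 h; I-TAC quantified by ELISA. Gain-direction fitting versus DMSO; parallel SRB staining of total protein flagged overt cytotoxicity.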

Read-out in assay [10]: Intercellular Adhesion Molecule 1 (ICAM1), ICAM1 (gene 3383)
Put plainly: BSK_BE3C_ICAM1: BioMAP Diversity Plus: BE3C Assay for Intercellular Adhesion Molecule 1 (ICAM1) Biomarker Activity (AID 2284278).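 Also: cell-surface ICAM-1 protein level quantified by ELISA.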 To be noted: primary human bronchial epithelial cells. In outline: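 Measured by ELISA: ICAM-1 expressed by primary human bronchial epithelial cells 24 h after compound treatment, with upward-direction fitting versus DMSO vehicle.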

Read-out in assay [11]: Epidermal growth factor receptor (EGFR), EGFR (gene 1956)
Put plainly: BSK_BE3C_EGFR: BioMAP Diversity Plus: BE3C Assay for Epidermal growth factor receptor (EGFR) Biomarker Activity (AID 2284281). To be noted: primary human bronchial epithelial cells. In outline: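 Human primary bronchial epithelial cells (BE3C system) dosed with chemicals; EGFR measured by ELISA at 24 h, fitted in the positive direction relative to DMSO. Cytotoxicity tracked in parallel cultures by SRB total-protein staining.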

Read-out in a further assay: KRT18 (gene 3875)
The assay is described as follows: BSK_BE3C_Keratin818: BioMAP Diversity Plus: BE3C Assay for Keratin 818 Biomarker Activity (AID 2284282). To be noted: primary human bronchial epithelial cells. A digest of the protocol: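 BE3C: human bronchial epithelial primary cells, 24 h exposure, Keratin 8/18 ELISA; DMSO = negative control/baseline; cytotoxicity by parallel SRB stain (0.1% SRB after 10% TCA fixation, 560 nm).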

Read-out in assay [12]: Matrix Metallopeptidase 9 (MMP9), MMP9 (gene 4318)
The assay is described as follows: BSK_BE3C_MMP9: BioMAP Diversity Plus: BE3C Assay for Matrix Metallopeptidase 9 (MMP9) Biomarker Activity (AID 2284283). To be noted: primary human bronchial epithelial cells. A digest of the protocol: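 Endpoint is the ELISA MMP-9 signal in human primary bronchial epithelial cultures taken 24 h after chemical dosing. DMSO serves as negative control and baseline, with gain-of-signal fitting.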

Read-out in assay [13]: TIMP metallopeptidase inhibitor 2 (TIMP2), TIMP2 (gene 7077)
The assay is described as follows: BSK_hDFCGF_TIMP2: BioMAP Diversity Plus: hDFCGF Assay for TIMP metallopeptidase inhibitor 2 (TIMP2) Biomarker Activity (AID 2284289). To be noted: primary human foreskin fibroblasts. A digest of the protocol: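 Primary human foreskin fibroblasts in the hDFCGF system, dosed for 24 h; TIMP-2 level measured by ELISA, fitted in the positive direction against DMSO; cytotoxicity checked in parallel by sulforhodamine B total protein staining.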

Read-out in assay [14]: CD69, CD69 (gene 969)
Put plainly: BSK_LPS_CD69: BioMAP Diversity Plus: LPS Assay for CD69 Biomarker Activity (AID 2284303). To be noted: primary human HUVEC with PBMC. A digest of the protocol:
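Human umbilical vein endothelial cells co-cultured with PBMC under LPS stimulation, chemical exposure 24 h; cell-surface CD69 measured by ELISA and fitted in the positive direction versus DMSO.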

The target in assay [15] is mouse Estrogen Receptor alpha (Era), Esr1 (gene 13982) (UniProt P19785). The assay is described as follows: NVS_NR_mERa: NovaScreen (NVS) Nuclear Receptor Binding Assay for mouse Estrogen Receptor alpha (Era) (AID 2283378; active = hit-call score of the fitted dose curve at least 0.9, where 1 is the maximum;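 also: hit means loss of bound radioligand signal relative to DMSO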). A digest of the protocol:
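Measurements come from scintillation counting after filtration, taken 18 hours after chemicals were added to a cell-free mouse Era preparation with radioligand. Screening was duplicate at 25 uM, with concurrent positive and negative controls and confirmatory concentration series for actives.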

Assay [16] in a line: ATG_M_61_CIS: Attagene CIS-FACTORIAL HepG2 Assay for M61 Transcription Factor (Internal Marker) (AID 2282937). To be noted: HepG2 Attagene CIS-FACTORIAL M61 internal marker reporter; actives raise or lower the signal. In outline:
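Fluorescence from labelled cDNA fragments, separated by capillary electrophoresis, quantifies reporter induction. HepG2 cells bearing transiently transfected cis-promoter MRTUs were incubated with test chemical for 24 h; DMSO defined baseline for gain/loss fitting.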

Assay [17] can be described thus: ATG_PBREM_CIS: Attagene CIS-FACTORIAL HepG2 Assay for human Phenobarbital-responsive Enhancer Module (PBREM) (AID 2282955). To be noted: HepG2 PBREM cis-reporter, Attagene multiplexed transcription; actives raise or lower the signal. In outline:
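After a 24 h incubation with test chemical, transfected HepG2 cells yield total RNA; reporter-specific RT-PCR products are fluorescently labelled, HpaI-digested and resolved by capillary electrophoresis against ROX size standards.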

The nature of assay [18]: ATG_Ets_CIS: Attagene CIS-FACTORIAL HepG2 Assay for human Erythroblast Transformation Specific (ETS) (AID 2282941). To be noted: HepG2 ETS cis-reporter transcription, actives raise or lower the signal. In outline:
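HepG2 cells transfected with multiple cis-regulated reporter units measuring endogenous ETS-driven transcription, 24 h after dosing. Reporter mRNA quantified by RT-PCR with capillary electrophoresis; bidirectional fit relative to DMSO.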

Several values for one entry are separate records, joined by “and”; a condition that tells them apart may be missing. Equal entries are not always repeated. Inconclusive results are not listed. Some compounds were tested as several samples or in several runs, with calls that do not always agree. Activity calls are given as the source filed them. The calls were made as follows, unless noted: active = hit-call score of the fitted dose curve at least 0.9, where 1 is the maximum; inactive = score below 0.9.

E-selectin (Homo sapiens), sequence (P16581 whole entry, looked up): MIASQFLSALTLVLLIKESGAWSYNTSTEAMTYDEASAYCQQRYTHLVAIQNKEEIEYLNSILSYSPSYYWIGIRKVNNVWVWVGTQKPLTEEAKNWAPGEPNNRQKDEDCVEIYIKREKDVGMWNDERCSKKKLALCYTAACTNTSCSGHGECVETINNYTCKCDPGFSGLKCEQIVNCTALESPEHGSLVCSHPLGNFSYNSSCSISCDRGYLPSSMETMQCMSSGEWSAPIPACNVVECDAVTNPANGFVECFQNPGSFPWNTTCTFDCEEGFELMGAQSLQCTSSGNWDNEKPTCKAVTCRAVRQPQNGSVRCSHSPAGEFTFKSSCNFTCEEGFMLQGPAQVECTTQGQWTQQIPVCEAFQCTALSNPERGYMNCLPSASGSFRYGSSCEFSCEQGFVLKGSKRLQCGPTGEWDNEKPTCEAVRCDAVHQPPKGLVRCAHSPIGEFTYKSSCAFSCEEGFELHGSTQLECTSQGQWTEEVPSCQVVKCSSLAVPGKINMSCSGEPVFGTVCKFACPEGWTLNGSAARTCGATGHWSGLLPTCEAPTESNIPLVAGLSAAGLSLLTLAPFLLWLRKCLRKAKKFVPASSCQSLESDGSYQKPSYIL
mouse Estrogen Receptor alpha (Era), Esr1 (gene 13982), sequence (P19785 whole entry, looked up): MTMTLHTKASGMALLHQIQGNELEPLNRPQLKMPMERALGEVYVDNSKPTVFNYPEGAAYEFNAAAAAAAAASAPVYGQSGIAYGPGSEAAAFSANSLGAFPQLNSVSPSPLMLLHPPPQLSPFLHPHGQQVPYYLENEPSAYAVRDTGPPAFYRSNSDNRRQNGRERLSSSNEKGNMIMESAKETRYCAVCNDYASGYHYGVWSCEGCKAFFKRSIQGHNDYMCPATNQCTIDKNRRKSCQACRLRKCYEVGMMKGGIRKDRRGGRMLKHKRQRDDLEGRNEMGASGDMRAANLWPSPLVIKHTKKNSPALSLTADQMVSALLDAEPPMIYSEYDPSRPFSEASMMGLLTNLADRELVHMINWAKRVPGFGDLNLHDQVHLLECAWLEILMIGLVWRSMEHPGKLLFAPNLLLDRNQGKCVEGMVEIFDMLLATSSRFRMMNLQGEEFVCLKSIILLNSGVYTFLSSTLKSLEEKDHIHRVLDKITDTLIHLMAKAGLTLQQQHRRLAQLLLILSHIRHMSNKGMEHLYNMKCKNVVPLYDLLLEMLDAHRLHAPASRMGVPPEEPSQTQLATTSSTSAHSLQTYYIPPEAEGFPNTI

Consider `COc1ccc(C(=O)c2ccccc2O)c(O)c1`, for which the outcome is “inactive” in [1]; “inactive” in assay [2]; “inactive” in the assay with CD40, CD40 (gene 958); “inactive” in [3]; “inactive” in assay [4]; “inactive” in [6]. Besides, the outcome with CD69, CD69 (gene 969) [7] was “inactive”; in [8] it was “inactive”; in assay [9], “inactive”; in [10], “inactive”; in assay [11] it was “inactive”; with KRT18 (gene 3875), “inactive”. Moreover, the outcome is “inactive” in assay [13] and “inactive” in the assay with CD69, CD69 (gene 969) [14]. In addition, the AC50 is 6.03 µM (active) in assay [5]; 28.3 µM (active) in assay [9]; 10.2 µM (active) and 17.3 µM (active) in assay [12].

With `Nc1nc(N)c2nc(-c3ccccc3)c(N)nc2n1`, the molecule was classed as inactive in assay [15].

Regarding `Brc1ccc(Oc2ccc(Br)cc2)cc1`, the result in assay [16] and in assay [17] was inactive.

`CCC(C)(CCC(C)C)C(=O)O` (stereo unspecified): the result in assay [16] and in [18] was inactive.

For the molecule `CCO[Si](CCCN)(OCC)OCC`, the molecule was classed as inactive in [16] and in assay [17].

Take `C1CN(CCOCCN2CCOCC2)CCO1`: the outcome in [1] is “inactive”; in assay [2], “inactive”; with CD40, CD40 (gene 958), “inactive”; in assay [3], “inactive”; in assay [4], “inactive”; in [5], “inactive”. The outcome in assay [6] is “inactive”; with CD69, CD69 (gene 969) [7] it was “inactive”; in assay [8] it was “inactive”; in assay [9], “inactive”; in assay [10] it was “inactive”; in assay [11] it was “inactive”. The outcome in the assay with KRT18 (gene 3875) is “inactive”; in assay [12], “inactive”; in assay [13] it was “inactive”; with CD69, CD69 (gene 969) [14], “inactive”.

Turning to `COc1ccc2ccccc2c1`, the outcome in assay [18] was inactive.

As for `CCCCCCCCCCCCSC#N`, the AC50 in assay [15] is 6.16 µM (active).

Turning to `CC/C=C/CCO`, the call in [16] and in [18] was inactive.

For `Cc1c(C(N)=O)cc([N+](=O)[O-])cc1[N+](=O)[O-]`, the outcome in assay [1] was “inactive”; in assay [2] it was “inactive”; with CD40, CD40 (gene 958) it was “inactive”; in [3] it was “inactive”; in [4], “inactive”; in [5], “inactive”. Also, the outcome was “inactive” in [6]; “inactive” in the assay with CD69, CD69 (gene 969) [7]; “inactive” in assay [8]; “inactive” in [9]; “inactive” in assay [10]; “inactive” in assay [11]. Also, the outcome with KRT18 (gene 3875) was “inactive”; in assay [12] it was “inactive”; in assay [13], “inactive”; in the assay with CD69, CD69 (gene 969) [14], “inactive”. The AC50 in assay [12] was 15.4 µM (active).
